# Source: PubChem BioAssay
# Hits are enriched below; roughly 0.77% of the tested compounds scored in any of these assays.
# Mtb hypoxia rep: inhibitors of hypoxia-regulated fluorescent reporter in Mycobacterium tuberculosis | AID 1159583 | 0.1% of 300,000 active | M. tuberculosis hypoxia-regulated fluorescent reporter, fluorescence | fluorescence inhibition, % (concentration not given with the values); in the data active = fluorescence inhibition mostly above about 23%, no sharp cut-off; inactive = mostly below about 17%
# Rv3671c inh: inhibits the M. tuberculosis serine protease Rv3671c; 0.048% of 320,000 active; inhibition, % at 5.96 µM; in the data active = inhibition above about 38%;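 also: extracellular domain of Rv3671c used as enzyme; 0% = enzyme with DMSO and 100% = no enzyme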
# RecA intein inh: inhibitors of M. tuberculosis RecA intein splicing; P9WHJ3; cell-free RecA intein splicing, fluorescence; inhibition, % (no concentration beside the values); 0.75% of 290,000 active; in the data active = inhibition above about 30%;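 also: 0% = vehicle wells and 100% = reference inhibitor control wells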
# Target sequence (P9WHJ3 whole entry, looked up): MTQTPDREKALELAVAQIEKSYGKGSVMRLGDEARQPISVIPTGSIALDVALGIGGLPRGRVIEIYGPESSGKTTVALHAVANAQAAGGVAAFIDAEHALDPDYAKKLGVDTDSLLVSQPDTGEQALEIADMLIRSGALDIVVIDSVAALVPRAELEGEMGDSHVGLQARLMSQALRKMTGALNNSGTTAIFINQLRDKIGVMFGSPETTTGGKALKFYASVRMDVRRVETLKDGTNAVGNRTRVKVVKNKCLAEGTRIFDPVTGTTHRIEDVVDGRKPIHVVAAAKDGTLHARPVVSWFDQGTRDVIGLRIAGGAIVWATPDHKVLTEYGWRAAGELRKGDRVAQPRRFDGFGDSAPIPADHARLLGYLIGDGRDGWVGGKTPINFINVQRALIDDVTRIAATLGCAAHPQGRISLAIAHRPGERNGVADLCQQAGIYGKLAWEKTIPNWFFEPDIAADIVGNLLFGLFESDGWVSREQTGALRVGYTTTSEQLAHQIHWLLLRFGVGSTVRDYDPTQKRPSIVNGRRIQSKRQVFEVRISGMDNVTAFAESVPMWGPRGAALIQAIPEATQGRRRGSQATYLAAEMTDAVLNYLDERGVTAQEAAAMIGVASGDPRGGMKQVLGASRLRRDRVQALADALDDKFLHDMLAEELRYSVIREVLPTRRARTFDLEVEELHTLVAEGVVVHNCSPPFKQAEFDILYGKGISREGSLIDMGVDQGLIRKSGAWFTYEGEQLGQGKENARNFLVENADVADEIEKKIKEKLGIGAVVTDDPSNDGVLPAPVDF
# UGM FP inh: inhibitors of M. tuberculosis UDP-galactopyranose mutase | inhibition, % at 10 µM | P9WIQ1 | purified UGM, fluorescence polarization probe displacement | 0.06% of 320,000 active | AID 504406; in the data active = inhibition above about 10%, passing the limit was not always enough
# Mtb betalactam: beta-lactam sensitization of Mtb H37Rv. M. tuberculosis H37Rv growth with meropenem, percent inhibition. inhibition, % at 25 µM. 0.27% of 330,000 active. AID 434955; call rule not given here;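 also: growth measured after seven days incubation then overnight dye step; 0% = bacteria only wells and 100% = bacteria with antibiotic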
# * = called active by the depositor; / = no result shown.
SMILES,Mtb hypoxia rep,Rv3671c inh,RecA intein inh,UGM FP inh,Mtb betalactam
CCOC(=O)C1=C(C)OC(N)=C(C#N)C1c1ccsc1 (configuration not stated),4,6,-3,-3,1
COc1ccc(Cc2nc(=S)[nH][nH]2)cc1Br,13,11,/,-3,-3
N#Cc1ccc(/C=C/C(=O)c2ccccc2)cc1,36*,-3,6,-1,100
COc1ccc(SCCN2CCC(NC(=O)OCc3ccccc3)CCC2=O)cc1 (configuration not stated),8,/,/,/,/
CN1CC2C3C(=O)N(Cc4ccccc4)C(=O)C3[C@](C)(C1=O)N2C(=O)c1ccc(F)cc1 (some centres not stated),0,/,/,/,/
COc1ccc2[nH]c(=O)c(CN(C3CCCCC3)C(c3nnnn3Cc3ccco3)C(C)C)cc2c1 (configuration not stated),/,-7,33*,-1,20
Cc1c(C(=O)N2CCN(S(=O)(=O)c3ccc(F)cc3)CC2)oc2ccccc12,39*,8,-1,3,80
Cc1ccc(OCC(=O)Oc2cccc(C)c2)cc1,6,5,7,2,-4
CCOC1OC(C(=O)N2CCCCCCC2)=CC(c2cn(C(C)=O)c3ccccc23)C1CCCO (configuration not stated),7,/,/,/,/
CC(C)(C)C1CCc2sc(-c3nnc(CCl)o3)cc2C1 (configuration not stated),18,-4,51*,-2,99
C#CCNC(=O)C1=CC(C2CCCCC2)C(CCCO)C(OCC)O1 (configuration not stated),4,/,/,/,/
CNC(=O)c1nnsc1S(=O)c1ccc(Cl)cc1 (configuration not stated),20,/,40*,/,/
c1ccc(CSc2nnc(-c3cccnc3)o2)cc1,40*,1,-4,-1,72
Cc1ccc(NC(=O)c2cccc(C(=O)Nc3ccc(C)cc3C(=O)O)c2)c(C(=O)O)c1,-3,-5,-2,13*,7
CO[C@H]1O[C@@H]2O[C@@]3(C)CC[C@H]4[C@H](C)CC[C@@H]([C@H]1C)[C@@]24OO3,/,-1,-3,-2,-6
O=C(N/N=C\c1ccc(-c2ccccc2[N+](=O)[O-])o1)C1COc2cc3ccccc3cc2O1 (configuration not stated),/,-40,13,2,-3
COC(=O)C1=C(c2ccc3ccccc3c2)CC2CCC1N2C(=O)NC1CC1 (configuration not stated),6,/,/,/,/
O=C(/C=C/c1cccs1)Nc1scc(-c2ccccc2)c1C(=O)O,7,/,47*,/,/
CC(C)CC(NC(=O)C1CCCN1C(=O)C(N)Cc1ccc(O)cc1)C(=O)NCC(N)=O (configuration not stated),0,/,/,/,/
CCN1C(=O)C2C(c3ccc(-c4cccc(Cl)c4)c(OC)c3)N3CCCC[C@@]3(C(=O)OC)C2C1=O (some centres not stated),-7,/,/,/,/
Cc1cccc(N2C(=O)c3cccc4c(N)ccc(c34)C2=O)c1,/,11,-56,39*,-1
COCCNC(=O)Cn1cc(/C=C2\C(=O)NC(=O)N(c3ccccc3F)C2=O)c2ccccc21,-6,-11,-4,15*,2
Cc1ccc(NC2=C(Cl)C(=O)OC2OC(=O)c2ccco2)cc1C (configuration not stated),8,-5,54*,-2,23
COc1ccc(-c2cc(=O)[nH]c3ccccc23)cc1,-5,-6,/,11*,3
Cc1oc2c(c1C(=O)O)C(=O)c1ccccc1C2=O,3,-54,68*,-1,-2
SMILES,Mtb hypoxia rep,Rv3671c inh,RecA intein inh,UGM FP inh,Mtb betalactam
CC1=NNC(=O)C1CCC(=O)N/N=C/c1ccc(C)cc1 (configuration not stated),/,12,-4,4,-9
N#CC1=C(N)C(C#N)(C#N)[C@H](c2c(F)cccc2F)[C@H]2CC3(CC=C12)OCCO3,-2,3,35*,0,2
CC(=O)Nc1cccc(NC(=O)CSc2ncc(C(=O)Nc3ccc(F)cc3)c(=O)n2C)c1,10,12,3,3,-1
Cc1nnc(N/N=C/c2cccc(OCc3ccc(Cl)c(Cl)c3)c2)n1N,/,-68,74*,-1,100
O=C(Nc1ccc(N2CCOCC2)c2nonc12)C1CCCC1,/,-2,2,1,1
CC=CC(=O)Nc1cccc(C2=NOC3(C2)CC(C(N)=O)N(C(=O)C=CC)C3)c1 (configuration not stated),15,/,/,/,/
Cc1ccc(C)c(NC2=C(Cl)C(=O)OC2OC(=O)c2ccco2)c1 (configuration not stated),2,1,46*,2,2
NC1=NCC(Cc2ccc(O)cc2)N1CCc1cccc2ccccc12 (configuration not stated),0,/,/,/,/
CCN1C(=O)C2C(c3ccc(-c4ccc(OC)cc4)cc3)N[C@@](CC(C)C)(C(=O)OC)C2C1=O (some centres not stated),14,/,/,/,/
Cn1c(=O)c(N)c2c3c(c(Br)ccc31)C(=O)c1ccccc1-2,2,20,-8,15*,26
COc1cc2c3nnc(-c4ccccc4)c-3cn(Cc3ccccc3F)c2cc1OC,-12,0,-56,11*,12
COc1ccc(-c2[nH]n(-c3ccc([N+](=O)[O-])cc3)c(=O)c2C=NCc2ccc(F)cc2)cc1,-2,6,-1,0,3
CCOC(=O)C1=C(c2ccccc2)O/C(=C(/C#N)C(F)(F)F)S1,/,-3,42*,1,68
CC1(CC(=O)N/N=C/c2ccc(OCc3ccc(Cl)cc3Cl)cc2)OCCCO1,/,-11,39*,3,-2
COC(=O)C1=C(C(=O)OC)C2N(Cc3ccccc3)c3ccccc3[C@@]23CC(C(=O)OC)N(C(C)=O)C3=N1 (some centres not stated),14,/,/,/,/
CCOC(=O)N1CC=C2C(C#N)=C(N)C(C#N)(C#N)[C@H](c3ccc(OCC)c(OCC)c3)[C@H]2C1,-1,3,8,1,-9
CCC(C)N(CC(=O)Nc1cccc(C)c1C)C(=O)CCl (configuration not stated),20,-2,43*,-1,86
Cc1[nH][nH]c(=O)c1C(c1ccc(-c2cccc(Cl)c2)o1)c1c(C)[nH][nH]c1=O,17,-163,97*,-2,31
CC(c1ccccc1)n1nnc(COCc2ccccc2)c1C#CCOCc1ccccc1 (configuration not stated),13,/,/,/,/
O=c1[nH]cc(N=Cc2cc([N+](=O)[O-])ccc2O)c(=O)[nH]1,/,-6,50*,-1,6
Cc1cc(F)ccc1S(=O)(=O)N(C(=O)c1ccncc1)c1ccc(OC(=O)c2ccncc2)cc1,20,1,31*,0,-6
CN(C)C1=NCC(Cc2ccccc2)N1CCCC1CCCC1 (configuration not stated),11,/,/,/,/
COc1cc(/C=C2\C(=O)NN(c3ccc(C)cc3)C2=O)cc([N+](=O)[O-])c1O,4,7,1,2,4
N/C(=N\O)c1cn(Cc2ccccc2Cl)c2ccccc12,/,8,10,2,13
Cc1nn(-c2ccc(N3CCOCC3)nn2)c(C)c1CCC(=O)N1CCN(C)CC1,75*,1,-1,1,1
SMILES,Mtb hypoxia rep,Rv3671c inh,RecA intein inh,UGM FP inh,Mtb betalactam
O=C1/C(=C/c2ccc(O)c([N+](=O)[O-])c2)SC(=S)N1Cc1ccccc1,/,-9,6,-1,6
COc1ccc(C2C(C#N)=C(N)Oc3cc(C)[nH]c(=O)c32)cc1OC (configuration not stated),-11,-2,-1,1,-4
Nc1c(C(=O)NCCCc2ccccc2)c2nc3ccccc3nc2n1Cc1cccs1,-6,-19,32*,1,-10
O=C(CC1CC=CCCCC(=O)OC(c2ccccc2)CNC1=O)NCCO (configuration not stated),0,/,/,/,/
Cn1nc(C(=O)Nc2cc(Cl)ccc2N2CCCC2)c2ccccc2c1=O,-9,-13,/,17*,3
CC(=O)NC1C(=O)N(CCN2CCOCC2)c2ccc(C)cc21 (configuration not stated),9,17,65*,1,-7
